BAZ2B inh: inhibitors of human BAZ2B bromodomain; Q9UIF8; AlphaScreen BAZ2B-H3K14Ac peptide displacement; Potency, µM (series often up to 114 µM), for the others: at the top dose activity change, negative = inhibition, actives largely listed as inhibitors; 360,000 compounds, 4.4% hits; AID 504333; also: % is scaled to controls: 0 for no effect and ±100 for the full control effect; nearly all actives have a fitted effect of over 60% in size
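AlphaScreen displacement of biotin-H3(5-23)K14Ac peptide (50 nM final) from BAZ2B (50 nM final) in PBS pH 7.4, 0.01% Tween-20; complex preformed 30 min RT, then compounds (top 110 uM) 30 min RT, beads 20 min dark.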
HP1b binding inh: inhibitors of HP1-beta chromodomain binding to methylated histone tails. 390,000 compounds, 0.56% hits. P83916. Potency, µM (highest dose often 114 µM), for inactives: at the top dose activity change, negative = inhibition, most hits filed as inhibitors. AID 540317. AlphaScreen HP1-beta / biotin-H3K9me3 peptide binding; also: nearly all actives have a fitted effect of over 70% in size
Target sequence (P83916 whole entry, looked up): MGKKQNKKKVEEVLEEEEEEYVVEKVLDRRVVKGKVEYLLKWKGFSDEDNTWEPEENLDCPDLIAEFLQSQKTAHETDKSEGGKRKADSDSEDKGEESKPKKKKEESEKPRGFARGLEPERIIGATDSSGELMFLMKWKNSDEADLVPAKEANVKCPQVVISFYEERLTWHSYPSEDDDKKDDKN
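HP1-beta protein (50 nM final) preincubated 30 min at room temperature with biotinylated H3(1-18)K9me3 peptide (50 nM) in PBS pH 7.4, 0.01% Tween-20, then compound added for 30 min. AlphaScreen streptavidin donor/nickel chelate acceptor beads (10 ug/mL final), 30 min dark, luminescence read.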
JMJD2A Tudor: JMJD2A Tudor domain (human) inhibition; O75164; AlphaScreen JMJD2A-Tudor / H3K4me3 peptide binding; Potency, µM (titrated, usually from 114 µM), for inactives: at the highest dose activity change, negative = inhibition, most hits filed as inhibitors; 390,000 compounds, 4.4% hits; also: % is scaled to controls: 0 for no effect and ±100 for the full control effect; nearly all actives have a fitted effect of over 50% in size
G9a inh: G9a (human) methyltransferase inhibition. G9a H3K9 monomethylation, AlphaScreen, 2 h. 350,000 compounds, 8.8% hits. AID 504332. Q96KQ7. Potency, µM (titrated, usually from 102 µM), without a hit: top-dose activity, negative = inhibition, hits mostly inhibitors; also: % is scaled to controls: 0 for no effect and ±100 for the full control effect; nearly all actives have a fitted effect of over 75% in size
Target sequence (Q96KQ7 913-1193 limits assumed): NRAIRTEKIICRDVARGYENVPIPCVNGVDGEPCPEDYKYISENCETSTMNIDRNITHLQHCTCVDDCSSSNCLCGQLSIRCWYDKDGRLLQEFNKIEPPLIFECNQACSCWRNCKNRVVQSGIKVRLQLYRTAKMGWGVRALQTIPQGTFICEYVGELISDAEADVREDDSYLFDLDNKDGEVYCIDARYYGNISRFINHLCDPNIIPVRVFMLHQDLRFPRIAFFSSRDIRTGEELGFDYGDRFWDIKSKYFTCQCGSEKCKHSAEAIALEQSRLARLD
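Methyltransferase reactions run at room temperature for 2 h (20 nM enzyme, 500 nM biotin-H3K9 peptide, 20 uM SAM) after a 15 min compound preincubation; product detected by AlphaScreen beads and anti-H3K9me1 antibody.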
L3MBTL1 block: inhibitors of human L3MBTL1. AlphaScreen L3MBTL1–H3K9me1 peptide binding. 230,000 compounds, 0.66% hits. Q9Y468. Potency, µM (highest dose often 57.1 µM), for the others: top-dose activity, negative = inhibition, actives largely listed as inhibitors. AID 485360; also: % is scaled to controls: 0 for no effect and ±100 for the full control effect; nearly all actives have a fitted effect of over 60% in size
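L3MBTL1 (50 nM) pre-complexed 30 min with biotinylated H3(1-15)K9me1 peptide (75 nM), then compounds added for 30 min at room temperature; AlphaScreen streptavidin donor/nickel chelate acceptor beads (10 ug/mL final) read after 30 min dark incubation.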
* = called active by the depositor; ? = inconclusive; . = no result given; [ ] = dose if it differs, or a comment. Compounds with a hit are over-represented: about 11% of the library has one in this group of screens. Calls follow the shape of the dose curve; as a rule, active = well fitted inhibition curve with a large enough effect; inconclusive = small, poorly fitted or top-dose-only effect; inactive = no such curve, though single readings can be large or run the other way. Potency is read from the fitted curve at half-maximal effect.

SMILES | BAZ2B inh | HP1b binding inh | JMJD2A Tudor | G9a inh | L3MBTL1 block
Cc1cc(C)c(NC(=O)CSc2nc(=O)n(Cc3cccnc3)c3c2CCC3)c(C)c1 | 0% | 24% | -15% | 12%[59 µM] | .
CN(C(=O)CN1C(=O)/C(=C/c2ccccc2F)SC1=S)C1CCS(=O)(=O)C1 (centres undefined) | 45µM* | 52% | -3% | 14% | .
O=C(Cn1c(=O)n(Cc2ccc(F)cc2)c(=O)c2sc3ccccc3c21)NCc1ccccc1Cl | 2% | 40% | -8% | -3%[59 µM] | .
CCc1cccc(-n2c(=O)c3cccnc3n2CC(=O)Nc2c(C)cc(C)cc2C)c1 | -2% | 34% | 12% | 6%[59 µM] | .
COc1ccc(Nc2nc3c([nH]2)c(=O)[nH]c(=O)n3C)cc1 | -14% | 9% | -24% | 50µM* | 3%
COc1ccc(NCc2ccc(OC)c(OC)c2)cc1 | ? | . | . | ? | -9%
N#Cc1c(-c2ccco2)cc(-c2cccnc2)nc1N | ? | 49% | -15% | 35µM* | -16%
O=[N+]([O-])c1ccc(N2CCN(CCO)CC2)c2ncccc12 | 0% | 26% | -6% | -8%[59 µM] | 5%
O=C(CCn1ccc2ccccc21)Nc1ccc(N2CCOCC2)cc1 | -9% | -10% | -27%[57.1 µM] | 50µM* | -12%
COc1cccc(CN2C(=O)c3ccccc3Sc3ccc(C(=O)NCCc4ccc(Cl)cc4)cc32)c1 | . | 28% | -15% | 4%[59 µM] | .
Cc1ccc(NC(=O)c2ccc(NCCCN3CCC(C)CC3)c([N+](=O)[O-])c2)cc1F | -12% | 2% | 79µM* | 71µM* | .
COc1ccc(OC)c(CNc2ccc([N+](=O)[O-])cc2C)c1 | ? | ? | 28µM* | ? | .
Clc1ccc(CO/N=C2\CCCc3nonc32)cc1 | 144% | 81% | 71µM* | 111% | 6%
Cc1nc(SCC(=O)OC(C)(C)C)c2c3c(sc2n1)CCCC3 | 3% | 42% | 12% | 0%[59 µM] | .
CCOCC(=O)Nc1nnc(Cc2ccc(OC)c(OC)c2)s1 | -16% | -19% | -16% | 16µM* | 5%
CCN(CC)C1=CC(=O)OC12CCCCC2 | -6% | -23% | 32µM* | 3.5µM* | 1%
COC(=O)c1ccccc1S(=O)(=O)N1CCC(C(=O)OCC(=O)c2ccccc2OC)CC1 | -31% | 28% | -14% | 40µM* | 22%
S=C1NNC2(CC3CC2C2CCCC32)NN1 (centres undefined) | -23% | -5% | ? | 1.8µM* | -7%
C=CCn1c(Cc2ccccc2)nnc1SCc1nc2ccccc2c(=O)[nH]1 | 3% | 55% | -4% | 50µM* | 9%
Cc1ccc(NC(=O)CN2CCC(Cc3ccccc3)CC2)cc1S(=O)(=O)N(C)C | 40µM* | ? | 18µM* | 8.9µM* | -18%
CCCCC(=O)NC(=S)Nc1ccc(Cl)c(C(=O)O)c1 | ? | 8% | -6% | ? | 2%
CCOC(=O)Cc1cc(=O)n2[nH]c(C)cc2n1 | ? | 11% | 16µM* | -24%[59 µM] | 25%[11.4 µM]
COCCn1nnnc1C(c1ccc(Cl)cc1)N1CCSCC1 (centres undefined) | ? | 23% | -34% | 50µM* | -7%
CCCCNCCOCCOc1ccc(Cl)cc1Br | 79µM* | -14% | 4.5µM* | 7.9µM* | 6%
COc1cc(CNC(=O)c2ccc3c(c2)c(C)c(C)n3Cc2cccc(C)c2)cc(OC)c1OC | ? | 20% | ? | -48%[59 µM] | .
SMILES | BAZ2B inh | HP1b binding inh | JMJD2A Tudor | G9a inh | L3MBTL1 block
NS(=O)(=O)c1ccc(CCNC(=O)Cn2c(=O)c3cccn3c3ccc(F)cc32)cc1 | -3% | 16% | -14% | -26%[59 µM] | .
CCOc1ccc(NC(=S)NCc2ccc3c(c2)OCO3)cc1 | ? | 23% | -27% | 10µM* | -19%
Nc1nonc1C(=O)N/N=C/c1ccc(-c2ccc(Cl)c(C(=O)O)c2)o1 | 79µM* | 14% | -24% | 32µM* | -92%
COc1ccc(C(=O)NCc2nc(-c3cccc(C)c3)no2)cc1OC | 0% | 23% | -7% | -30%[59 µM] | .
O=[N+]([O-])c1cc2cccnc2c2ncccc12 | 22µM* | 20% | 79µM* | . | ?
COc1ccc(CNc2nc(-c3ccccc3)nn2S(=O)(=O)c2ccccc2)cc1 | 31% | 87% | 26% | 29%[59 µM] | .
CCOC(=O)c1c(NC(=S)Nc2ccccc2)sc2c1CCN(CC)C2 | -35% | 25% | -1% | 35µM* | -4%
COC(=O)CSc1nc2c(c(-c3ccc(C)o3)c1C#N)CCCC2 | -7% | 17% | 47% | ? | .
c1csc(-c2nc3ccccn3c2NC2CCCCC2)c1 | ? | 17% | -13% | ? | -9%
COc1ccc(-c2nc(NC(=O)c3[nH]c(C)c(C(C)=O)c3C)sc2C)cc1 | ? | -14% | ? | 50µM* | .
CC(C)(Cc1cccc(CC(C)(C)C(=O)O)c1)C(=O)O | 3% | 62% | -12% | 14% | 3%
COc1ccc(NC(=O)C(CC(C)C)NS(=O)(=O)c2ccc3c(c2)oc(=O)n3C)cc1Cl (centres undefined) | -4% | 14% | -17% | -2%[59 µM] | .
CC(C)=CCc1c2c(c(O)c3c(=O)c4c(oc13)-c1cc(O)c(O)cc1OC4C=C(C)C)C=CC(C)(C)O2 (centres undefined) | . | ? | 35µM* | . | .
O=C(Cc1ccc(F)cc1)Nc1nnc(-c2ccc(F)cc2)o1 | ? | 54% | -28% | 70%[59 µM] | .
CCCCN(C(=O)c1cc(OC)c(OC)c(OC)c1)C1=CC2CCC(C1)N2C (centres undefined) | -3% | 13% | -21% | 56µM* | 4%
COc1ccc(Cl)cc1NC(=O)Cn1ncc2c3ccccc3n(Cc3ccccc3)c2c1=O | -3% | 21% | 2% | -29%[59 µM] | .
O=C(COc1ccc([N+](=O)[O-])cc1)Nc1cccc2cccnc12 | -5% | 38% | 3% | 16%[59 µM] | .
CCn1c(C(=O)N2CCCC(C(=O)NCCCOC)C2)cc2sccc21 (centres undefined) | -2% | 27% | -17% | 3%[59 µM] | .
CN(C)c1ccc(/C=C(/C(=O)c2ccc(Cl)cc2Cl)n2cncn2)cc1 | 50µM* | -11% | ? | -8%[59 µM] | -12%
Cc1ccc(C(=O)OCc2nc3ccsc3c(=O)[nH]2)o1 | 23% | 21% | -6% | 21%[2.33 µM] | -4%
O=S(=O)(c1ccc(F)cc1)N1CCN(c2nc(-c3cccs3)nc3cc(Cl)ccc23)CC1 | . | 35% | -2% | . | .
CCCOC(=O)Nc1nc(-c2ccc(C)cc2)c(C)s1 | -15% | -13% | -6% | 50µM* | 14%
COc1ccc(CNC(=O)CCC(=O)N2CCSc3ccccc32)cc1 | -12% | 37% | -8% | -1%[59 µM] | .

Assay outcomes deposited in PubChem BioAssay by National Center for Advancing Translational Sciences (NCATS).
